Data taken from PubChem BioAssay (NCATS).
Unmarked numbers belong to inactive results. The call rests on the fitted dose curve; in most records, active means well fitted curve in the direction sought with a large enough effect; inconclusive means small, poorly fitted or top-dose-only effect, or effect the other way, or another doubt; inactive means no such curve, though single readings can be large or run the other way.

Test: Inducers of the Endoplasmic Reticulum Stress Response (ERSR) in human glioma: Validation (AID 504836); further: 0% is about no effect
Settings: human glioma cells, ER stress response reporter; series mostly up to 38.3 µM; activation: at the top concentration
Outline: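 Stably transfected U87-MG glioma cells carrying a GRP78-based luciferase sensor; 16 h compound incubation. Luminescence end-point read 10 min after Bright-Glo addition at room temperature.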

Row | SMILES | activation [%]
1 | C[C@]12CCC(=O)C=C1CC[C@@H]1[C@@H]2[C@@H](O)C[C@@]2(C)[C@H]1CC[C@]2(O)C(=O)CO | -1.54
2 | COCCc1ccc(OCC(O)CNC(C)C)cc1 (stereo not drawn) | -1.37
3 | NCCc1ccc(O)c(O)c1 | -1.5
4 | Clc1ccccc1C(c1ccccc1)(c1ccccc1)n1ccnc1 | -3.54
5 | Cc1cccc(C)c1NC(=O)C(C)N (stereo not drawn) | -1.47
6 | c1ccc([C@H]2CN3CCSC3=N2)cc1 | -0.794
7 | CC(C)COCC(CN(Cc1ccccc1)c1ccccc1)N1CCCC1 (stereo not drawn) | -2.72
8 | C#CCN(C)CCCOc1ccc(Cl)cc1Cl | 2.76
9 | NCCc1cnc[nH]1 | 0.566
10 | O=C(O)CN(CCOCCOCCN(CC(=O)O)CC(=O)O)CC(=O)O | -4.55
11 | Oc1ccc(O)cc1 | 3.38
12 | CCN(CC)CCOCCOC(=O)C1(c2ccccc2)CCCC1 | -3.67
13 | CN1CCN(C2Cc3ccccc3Sc3ccc(Cl)cc32)CC1 (stereo not drawn) | 2.32
14 | CN1CCC(=C2c3ccccc3CC(=O)c3sccc32)CC1 | -2.48
15 | CC(=O)[C@@]1(O)CC[C@H]2[C@@H]3CCC4=CC(=O)CC[C@]4(C)[C@H]3CC[C@@]21C | -0.676
16 | CC(C(O)c1ccc(O)cc1)N1CCC(Cc2ccccc2)CC1 (stereo not drawn) | 1.4
17 | CCCn1cnc2c1c(=O)n(CCCCC(C)=O)c(=O)n2C | -1.37
18 | CN1Cc2c(N)cccc2C(c2ccccc2)C1 (stereo not drawn) | -6.09
19 | COCCOC(=O)C1=C(C)NC(C)=C(C(=O)OC/C=C/c2ccccc2)C1c1cccc([N+](=O)[O-])c1 (stereo not drawn) | -1.87

Row | SMILES | activation [%]
20 | CCOC(=O)Nc1ccc(NCc2ccc(F)cc2)nc1N | -5.1
21 | CCCCNc1cc(C(=O)O)cc(S(N)(=O)=O)c1Oc1ccccc1 | -1.23
22 | Cc1[nH]c(=O)c(C#N)cc1-c1ccc2nccn2c1 | -3.49
23 | Nc1c2c(nc3ccccc13)CCCC2O (stereo not drawn) | -3.06
24 | COc1ccccc1N1CCN(CCCNc2cc(=O)n(C)c(=O)n2C)CC1 | -4.61
25 | O=C(Nc1ccc([N+](=O)[O-])cc1Cl)c1cc(Cl)ccc1O | -10.8
26 | COc1cc(C(=O)OCCCN2CCCN(CCCOC(=O)c3cc(OC)c(OC)c(OC)c3)CC2)cc(OC)c1OC | 6.01
27 | CC1=C(CC(=O)O)c2cc(F)ccc2/C1=C\c1ccc(S(C)(=O)=O)cc1 | -2.22
28 | CNC[C@H](O)c1ccc(O)c(O)c1 | -2.6
29 | Cc1cc(C)c(/C=C2\C(=O)Nc3ccccc32)[nH]1 | 0.328
30 | O=C1NCN(c2ccccc2)C12CCN(CCCC(c1ccc(F)cc1)c1ccc(F)cc1)CC2 | 0.483
31 | CN(C)C(=O)Oc1cccc([N+](C)(C)C)c1 | 0.849
32 | CC1=C(CC(=O)O)c2cc(F)ccc2/C1=C\c1ccc(S(C)=O)cc1 (stereo not drawn) | 1.62
33 | Nc1c2c(nc3ccccc13)CCCC2 | -3.14
34 | COCC(=O)O[C@]1(CCN(C)CCCc2nc3ccccc3[nH]2)CCc2cc(F)ccc2[C@@H]1C(C)C | -6.25
35 | COc1cc2c(cc1OC)-c1cc(=Nc3c(C)cc(C)cc3C)n(C)c(=O)n1CC2 | -1.9
36 | N[C@@H](Cc1c[nH]c2ccc(O)cc12)C(=O)O | -2.05
37 | COc1ccc2c(c1OC)C(=O)O[C@@H]2[C@H]1c2c(cc3c(c2OC)OCO3)CCN1C | -0.374
38 | CCC(=O)c1ccc2c(c1)N(CCCN(C)C)c1ccccc1S2 | -0.121
